KB-3-1 cytotox – qHTS assay for MDR1-selective chemotherapeutics: Primary screen using the parental adenocarcinoma cell KB-3-1. KB-3-1 viability, CellTiter-Glo ATP luminescence, 72 h. Potency, µM (highest dose often 46.1 µM), hits mostly cytotoxic. 400,000 tested, 1.4% active. AID 1347075, 2019; also: % is scaled to controls: 0 for no effect and ±100 for the full control effect; nearly all actives have a fitted effect of over 60% in size
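KB-3-1 cells, DMEM (no phenol red) + 10% FBS; compound by pin transfer, 72 h, 37 °C. Readout: CellTiter-Glo luminescence after 10 min. Data normalized, curve-fitted.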
HT1080NT lethal – qHTS for induction of synthetic lethality in tumor cells producing 2HG: qHTS for the HT-1080-NT fibrosarcoma cell line; HT-1080-NT fibrosarcoma viability, CellTiter-Glo ATP luminescence, 48 h; Potency, µM (series often up to 46.1 µM), for inactives: at the top dose activity, negative = less viability, most hits filed as cytotoxic; 360,000 tested, 1.6% active; AID 686970, 2013;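 also: NT is the 2HG producing partner of a matched IDH1 knockdown line; 0% = DMSO-treated cells and -100% = media-only wells without cells; nearly all actives have a fitted effect of over 55% in size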
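Toxicity toward the 2HG-producing NT line was scored as %Activity, normalised to DMSO and no-cell wells, from CellTiter-Glo luminescence after 48 hours' treatment.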
KB-V1 MDR tox – qHTS assay for MDR1-selective chemotherapeutics: Primary screen using the drug-selected MDR subline cells KB-V1; KB-V1 MDR cells viability, CellTiter-Glo, 72 h; Potency, µM (titrated, usually from 46.1 µM), hits mostly cytotoxic; 400,000 tested, 3.4% active; AID 1347076, 2019; also: % is scaled to controls: 0 for no effect and ±100 for the full control effect; nearly all actives have a fitted effect of over 60% in size
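Cells of the MDR subline KB-V1 are plated, dosed with compound at multiple concentrations, and incubated 72 h at 37 degrees C; CellTiter-Glo is then added and luminescence read after 10 min.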
MCF10A rereplic – A quantitative high throughput screen for small molecules that induce DNA re-replication in MCF 10a normal breast cells; MCF 10A DNA re-replication, Hoechst nuclear intensity, 48 h; Potency, µM (doses to about 46.1 µM), for the others: at the top dose activity, positive = re-replication, most hits filed as activators; 350,000 tested, 2.9% active; AID 624296, 2012; also: % of control where 0% means no effect; nearly all actives have a fitted effect of over 50% in size
SW480 rerep – A quantitative high throughput screen for small molecules that induce DNA re-replication in SW480 colon adenocarcinoma cells; SW480 DNA re-replication, Hoechst DNA content imaging, 48 h; 340,000 tested, 1.8% active; AID 624297, 2012; Potency, µM (titrated, usually from 46.1 µM), without a hit: at the highest dose re-replication activation, usual class: activators; also: % of control where 0% means no effect; nearly all actives have a fitted effect of over 55% in size
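Quantitative HTS format with DMSO vehicle controls; 48 hr drug incubation at 37 C, then 40 min Hoechst staining and scanning imager measurement at 405 nm excitation.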
HT1080 IDH1KD tx – qHTS for induction of synthetic lethality in tumor cells producing 2HG: qHTS for the HT-1080-IDH1KD cell line; HT-1080 IDH1 knockdown viability, ATP luminescence, 48 h; 360,000 tested, 2% active; Potency, µM (top dose mostly 46.1 µM), without a hit: at the top dose activity, negative = toxicity, most hits filed as cytotoxic;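 also: 0% = DMSO wells and -100% = cell-free medium wells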
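% activity derives from luminescence (CellTiter-Glo), normalised to DMSO and no-cell wells. HT-1080-IDH1KD cells, 750/well, had 48 h compound exposure at 37 °C.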
* marks the source's active call; other numbers are inactive results; i = inactive; ? = inconclusive; . = no result shown; [ ] = another dose, or the depositor's remark. Only some compounds are listed: those with a hit (about 8% of all), similar ones and a draw of the others. Calls follow the shape of the dose curve; as a rule, active = well fitted curve in the direction sought with a large enough effect; inconclusive = small, poorly fitted or top-dose-only effect, or another doubt; inactive = no such curve, though single readings can be large; an effect the other way counts as inactive or inconclusive. Potency is read from the fitted curve at half-maximal effect.

SMILES | KB-3-1 cytotox | HT1080NT lethal | KB-V1 MDR tox | MCF10A rereplic | SW480 rerep | HT1080 IDH1KD tx
CC(=O)c1cnn(-c2nc3c(C)cccc3s2)c1C | ? | 0% | ? | ? | 0% | 4%
O=C(NCc1ccco1)c1nc2c(nnn2Cc2ccccc2Cl)c(=O)[nH]1 | ? | 18µM* | i | 7% | 0% | ?
CN1CCN(c2ccccc2NC(=O)c2cccc(OCc3ccccc3)c2)CC1 | i | ? | i | 1% | 5% | 18µM*
CC(=O)c1cccc(OCc2cc(C(=O)N(C)Cc3ccc(C)o3)no2)c1 | . | 8% | . | 27% | ? | 10%
Cc1sc2ncnc(N3CCN(Cc4ccccc4)CC3)c2c1-c1ccc(F)cc1 | ? | 4% | 15µM* | 0% | -1% | 5%
O=S(=O)(c1cccc(C(F)(F)F)c1)N1CCC(CO)(CCCc2ccccc2)CC1 | i | 4% | i | ? | ? | 4%
Cc1ccc(-c2nn(-c3ccccc3)cc2NC(=O)CCl)cc1 | 8.2µM* | 5.2µM* | ? | ? | 18µM* | 7.3µM*
O=C(NC1CCCc2ccccc21)C1CCN(S(=O)(=O)c2cccc(C(F)(F)F)c2)CC1 (stereo unspecified) | i | -2% | 23µM* | 8% | ? | -22%
Cc1c(C(=O)NCc2cccs2)sc(=O)n1Cc1ccc(S(=O)(=O)N(C)C)cc1 | ? | -2% | ? | . | . | -13%
O=c1oc2ccccc2cc1-c1cn2cc(Cc3ccc(F)cc3)sc2n1 | 0.58µM* | . | i | . | . | .
Fc1ccc(/C=N/Nc2nnnn2-c2ccccc2)cc1 | i | ? | i | 30% | -32% | -29%
CC(=O)N1CCOc2ccc(S(=O)(=O)Nc3cccc(C)n3)cc21 | i | 9% | ? | -4% | -8% | 23%
CN(C)CCCN(C(=O)c1ccc(Cl)s1)c1nc2cc3c(cc2s1)OCO3 | i | 18µM* | i | ? | ? | ?
CCOc1cc(CN2CCC(CO)(Cc3cccc(C(F)(F)F)c3)CC2)ccc1OC | 26µM* | 21µM* | i | 3% | -14%[1.84 µM] | 21µM*
CCCCn1c(=O)nc2n(-c3ccccc3C)c3ccccc3cc-2c1=O | i | 8% | 10µM* | 1% | ? | 9%
O=S(=O)(c1ccc(F)cc1)c1nc(-c2ccco2)oc1Nc1ccc(F)cc1 | i | 1% | i | ? | -6% | 1%
CN(C)Cc1ccc(-c2nc3cccc4c3n2CCNC4=O)cc1 | 18µM* | . | i | ? | ? | .
NC(=S)N/N=C/c1cccc(/C=N/NC(N)=S)c1 | i | 28% | i | 4% | 3% | 30%
COc1ccc(/C=C2\SC(=O)N(CCNC(=O)C3=COCCO3)C2=O)cc1 | 2.9µM* | 7.3µM* | 2.6µM* | 1.8µM* | 10µM* | 7.3µM*
Cc1ccc(C)c(S(=O)(=O)Nc2ccc(C(=O)NCC(c3ccco3)N(C)C)cc2)c1 (stereo unspecified) | i | 4% | i | 1% | -7% | 0%
COc1ccc(Cl)cc1NC(=O)CN(C)C1CCCCC1 | i | -12% | ? | 0% | 8% | -8%
COc1cc2c(cc1OC)CN(C(=O)c1ccc(OC)c(S(=O)(=O)N3CCCC3)c1)CC2 | i | -6% | ? | 3% | ? | -16%
O=C(NCc1ccco1)C1CN(S(=O)(=O)c2ccccc2)CCN1S(=O)(=O)c1ccccc1 (stereo unspecified) | i | -5% | ? | 1% | -7% | 8%
CCOc1cc(C(=S)N2CCCCC2)ccc1OS(=O)(=O)c1ccc(Br)cc1 | ? | -21% | 4.1µM* | ? | 8% | -1%
Fc1cccc(Nc2nc(N3CCOCC3)nc(N3CCOCC3)n2)c1 | ? | 0% | i | 23µM* | ? | -9%
SMILES | KB-3-1 cytotox | HT1080NT lethal | KB-V1 MDR tox | MCF10A rereplic | SW480 rerep | HT1080 IDH1KD tx
O=C1c2ccccc2NC(c2ccccc2Cl)N1N=C1CCCCCC1 (stereo unspecified) | i | 0% | ? | ? | -6% | 5%
COc1ccccc1-n1cnc(N)c1C(C)=O | i | 1% | i | -10% | 11% | 2%
Cc1ccc(C(=O)Nc2ccc3c(c2)OCO3)cc1 | i | ? | ? | 22% | 2% | -29%
COc1ccc(C2=Nc3ccccc3N(C(=O)c3ccc4c(c3)OCO4)C2C(=O)NCc2ccccc2)cc1 (stereo unspecified) | 4.6µM* | -41% | ? | . | . | ?
CC1=C(C(=O)OCc2ccccc2)C(c2ccc(Cl)cc2Cl)NC(=O)N1CCCC(=O)O (stereo unspecified) | i | 0% | i | 0% | -1% | -19%
O=c1ccc(-c2nc3ccccc3n2Cc2ccc(Cl)cc2)c[nH]1 | i | -15% | i | -2% | -5% | -9%
COc1ccc(C(=O)N2CCN(c3cccc(Cl)c3)CC2)cc1S(=O)(=O)NC1CC1 | ? | ? | i | 23µM* | 24% | ?
CC(=O)Nc1cccc(OCc2cnc(Cl)s2)c1 | i | 9% | ? | 0.15µM* | 13% | 6%
Cc1cc(C)cc(C(=O)N2CC(=O)Nc3ccc(Br)cc3C2c2ccccc2)c1 (stereo unspecified) | ? | . | 15µM* | . | . | .
CN(CC(=O)NCc1ccccc1)CC(=O)Nc1ccc(Cl)c(C(F)(F)F)c1 | i | -13% | ? | ? | ? | -5%
CNCc1nc(-c2ccc[nH]2)c2cc(Cl)ccc2n1 | i | . | ? | . | . | .
Cc1ccc2c(Cl)c(C(=O)N/N=C/c3cccn3C)sc2c1 | i | ? | i | 21µM* | 2% | ?
O=C(CN(c1cccc([N+](=O)[O-])c1)S(=O)(=O)c1ccccc1)NCc1ccccc1 | i | -1% | 5.8µM* | 14% | -2% | 1%
CCCCCCN(CCCCCC)C(=O)Cc1c(-c2ccc(F)cc2)[nH]c2ccccc12 | i | 8% | ? | -5% | -1% | 8%
